{"source": "the antibiotic and cytotoxicity screens of Wong et al. (2023)", "note": "About 3,300 (8.5%) of roughly 39,000 compounds were called active. The entries come from a sample that favours actives as a whole."}
{"test_system": "HepG2", "assay": "cytotoxicity call (relative viability < 0.9)", "conditions": "10 µM"}
{"compound": "CN(C)C(=O)c1ccc(-c2ccc3n(c2=O)C[C@@H]2[C@@H](CO)[C@H](C(=O)NCCc4ccccc4)N[C@H]32)cc1", "cytotoxicity call": "inactive"}
{"compound": "C[C@H]([C@H](C)N1CC(=O)NC(=O)C1)N1CC(=O)NC(=O)C1", "cytotoxicity call": "inactive"}
{"compound": "C[C@@H]1CN([C@@H](C)CO)S(=O)(=O)c2ccc(C#C[C@@H](C)O)cc2O[C@H]1CN(C)C(=O)CN(C)C", "cytotoxicity call": "inactive"}
{"compound": "COc1ccc([C@H]2CC=CC[C@H](C)Oc3ccccc3C(=O)N(C)[C@H](Cc3ccccc3)C(=O)N2)c(OC)c1", "cytotoxicity call": "inactive"}
{"compound": "COc1ccc(CN(C)C[C@H]2Oc3c(NS(C)(=O)=O)cccc3C(=O)N([C@@H](C)CO)C[C@H]2C)cc1", "cytotoxicity call": "inactive"}
{"compound": "C[C@H]1CN([C@@H](C)CO)C(=O)c2cc(NC(=O)Nc3ccc(C(F)(F)F)cc3)ccc2O[C@@H]1CN(C)C(=O)Nc1ccc(F)cc1", "cytotoxicity call": "inactive"}
{"compound": "CC(=O)N1CCc2n[nH]c(C(=O)N3CCOCC3)c2C1", "cytotoxicity call": "inactive"}
{"compound": "COc1ccccc1-c1ccc2c(c1)O[C@@H](CN(C)S(=O)(=O)c1ccccc1)[C@@H](C)CN([C@@H](C)CO)S2(=O)=O", "cytotoxicity call": "inactive"}
{"compound": "Cc1ccc(S(=O)(=O)Nc2ccc3c(c2)C(=O)N([C@@H](C)CO)C[C@@H](C)[C@@H](CN(C)C(=O)C2CCCCC2)OCCCC[C@H](C)O3)cc1", "cytotoxicity call": "inactive"}
{"compound": "C[C@@H]1CN([C@H](C)CO)C(=O)c2cc(NS(C)(=O)=O)ccc2O[C@@H](C)CCCCO[C@H]1CN(C)CC1CC1", "cytotoxicity call": "inactive"}
{"compound": "CC(C)NC(=O)Nc1ccc2c(c1)C(=O)N([C@H](C)CO)C[C@@H](C)[C@@H](CN(C)S(=O)(=O)c1cn(C)cn1)OCCCC[C@H](C)O2", "cytotoxicity call": "inactive"}
{"compound": "O=C(C[C@H]1CC[C@@H]2[C@H](COC[C@H](O)CN2S(=O)(=O)c2ccc(Cl)cc2)O1)N[C@@H]1CCN(Cc2ccccc2)C1", "cytotoxicity call": "inactive"}
{"compound": "C[C@H]1CN([C@@H](C)CO)C(=O)c2cc(NC(=O)NC3CCCCC3)ccc2O[C@@H]1CN(C)Cc1ccc(-c2ccccc2)cc1", "cytotoxicity call": "active"}
{"compound": "O=C(O)Cn1nnc(-c2ccccc2)n1", "cytotoxicity call": "inactive"}
{"compound": "COc1cc(C=CC(=O)O)ccc1O", "cytotoxicity call": "inactive"}
{"compound": "CO[C@@H](CN(C)S(=O)(=O)c1cn(C)cn1)[C@H](C)CN(C(=O)Nc1ccc(C(F)(F)F)cc1)[C@@H](C)CO", "cytotoxicity call": "inactive"}
{"compound": "CN1C(=O)c2cc(NC(=O)c3ccc(C(F)(F)F)cc3)ccc2OC[C@@H]2O[C@H](CC(=O)NC3Cc4ccccc4C3)CC[C@@H]21", "cytotoxicity call": "inactive"}
{"compound": "C=CCN1C(=O)[C@@]2(O[C@@H](CCn3cc(CCO)nn3)[C@H]([Si](C)(C)c3ccc(OC)cc3)[C@H]2C)c2cc(N3CCC3=O)ccc21", "cytotoxicity call": "inactive"}
{"compound": "Cc1noc(C)c1S(=O)(=O)N(C)C[C@@H]1Oc2ccc(NS(=O)(=O)c3cccs3)cc2CC(=O)N([C@H](C)CO)C[C@@H]1C", "cytotoxicity call": "inactive"}
{"compound": "COc1ccc(S(=O)(=O)N(C)C[C@@H]2OCCCC[C@@H](C)Oc3ccc(NC(=O)NC4CCCCC4)cc3C(=O)N([C@H](C)CO)C[C@H]2C)cc1", "cytotoxicity call": "active"}
{"compound": "C[C@@H]1CN([C@@H](C)CO)C(=O)c2cc(NC(=O)C3CC3)ccc2O[C@H]1CN(C)S(=O)(=O)c1ccc(Cl)cc1", "cytotoxicity call": "inactive"}
{"compound": "Cc1noc(C)c1NC(=O)Nc1ccc2c(c1)C(=O)N([C@H](C)CO)C[C@@H](C)[C@H](CN(C)Cc1ccc(Cl)c(Cl)c1)OCCCC[C@H](C)O2", "cytotoxicity call": "inactive"}
{"compound": "C[C@H](O)C#Cc1ccc2c(c1)O[C@@H](CN(C)C(=O)c1ccccc1)[C@@H](C)CN([C@H](C)CO)S2(=O)=O", "cytotoxicity call": "inactive"}
{"compound": "CC(C)NC(=O)Nc1ccc2c(c1)CC(=O)N([C@H](C)CO)C[C@@H](C)[C@H](CN(C)Cc1ccc(Oc3ccccc3)cc1)O2", "cytotoxicity call": "inactive"}
{"compound": "C[n+]1cc2c3c(ccc2c2ccc4cc5c(cc4c21)OCO5)OCO3.[Cl-]", "cytotoxicity call": "active"}
{"compound": "C[C@@H]1CN([C@@H](C)CO)C(=O)c2cc(NC(=O)Cc3ccccc3)ccc2O[C@@H](C)CCCCO[C@@H]1CN(C)C(=O)Nc1cccc2ccccc12", "cytotoxicity call": "active"}
{"compound": "C[n+]1ccc(CCCO)cc1", "cytotoxicity call": "inactive"}
{"compound": "CN(C)C(=O)c1ccc(-c2ccc3n(c2=O)C[C@H]2[C@H](CO)[C@@H](C(=O)NCCc4ccccc4)N[C@@H]32)cc1", "cytotoxicity call": "inactive"}
{"compound": "Cc1ccc(S(=O)(=O)Nc2ccc3c(c2)C(=O)N([C@H](C)CO)C[C@H](C)[C@H](CN(C)C(=O)Nc2ccc(F)cc2)OCCCC[C@H](C)O3)cc1", "cytotoxicity call": "inactive"}
{"compound": "C[C@H](CO)N1C[C@H](C)[C@H](CN(C)S(=O)(=O)c2ccccc2F)Oc2ncc(C#Cc3cccnc3)cc2C1=O", "cytotoxicity call": "inactive"}
{"compound": "C[C@@H]1CN([C@H](C)CO)C(=O)c2cc(NS(=O)(=O)c3ccc(F)cc3)ccc2O[C@@H](C)CCCCO[C@@H]1CN(C)S(=O)(=O)c1ccc(Cl)cc1", "cytotoxicity call": "inactive"}
{"compound": "C[C@@H]1CN([C@@H](C)CO)C(=O)Cc2cc(NC(=O)c3ccncc3)ccc2O[C@@H]1CN(C)Cc1ccc(Oc2ccccc2)cc1", "cytotoxicity call": "active"}
{"compound": "C[C@H](CO)N1C[C@H](C)[C@H](CN(C)S(=O)(=O)c2cccs2)Oc2ncc(-c3ccc(F)cc3)cc2C1=O", "cytotoxicity call": "inactive"}
{"compound": "C[C@@H]1CN([C@H](C)CO)C(=O)c2cc(NC(=O)CCC(F)(F)F)ccc2O[C@@H](C)CCCCO[C@H]1CN(C)Cc1ccc(Cl)c(Cl)c1", "cytotoxicity call": "active"}
{"compound": "C[C@@H]1CCCCO[C@H](CN(C)S(=O)(=O)c2ccc(F)cc2)[C@@H](C)CN([C@@H](C)CO)C(=O)c2cc(NC(=O)Nc3cccc4ccccc34)ccc2O1", "cytotoxicity call": "inactive"}
{"compound": "C[C@@H]1CN([C@@H](C)CO)C(=O)c2cc(C#CCN(C)C)cnc2O[C@H]1CN(C)S(=O)(=O)c1cn(C)cn1", "cytotoxicity call": "inactive"}
{"compound": "COC(=O)C(CC#Cc1ccc2c(c1)[C@]1(C(=O)N2)[C@H](c2ccccc2OCCO)N2[C@H](c3ccccc3)[C@H](c3ccccc3)OC(=O)[C@H]2[C@@H]1C(=O)N1CCc2cc(OC)c(OC)cc2C1)C(=O)OC", "cytotoxicity call": "inactive"}
{"compound": "CCOC(=O)c1c(C)c(Cl)c(O)c(Cl)c1O", "cytotoxicity call": "inactive"}
{"compound": "CO[C@H]1C[C@@H](O[C@@H]2/C(C)=C/C[C@@H]3C[C@@H](C[C@]4(CC[C@H](C)[C@@H](C5CCCCC5)O4)O3)OC(=O)[C@@H]3C=C(C)/C(=N/O)[C@H]4OC/C(=C\\C=C\\[C@@H]2C)[C@]43O)O[C@@H](C)[C@@H]1O", "cytotoxicity call": "inactive"}
{"compound": "COCCCCC(=NOCCN)c1ccc(C(F)(F)F)cc1.O=C(O)C=CC(=O)O", "cytotoxicity call": "active"}
{"compound": "CC(C)NC(=O)N(C)C[C@@H]1Oc2ccc(NC(=O)C3CCCCC3)cc2CC(=O)N([C@@H](C)CO)C[C@H]1C", "cytotoxicity call": "inactive"}
{"compound": "COCC(=O)Nc1ccc2c(c1)OC[C@@H](C)N(C(=O)Cc1cccnc1)C[C@H](C)[C@@H](OC)CN(C)C2=O", "cytotoxicity call": "inactive"}
{"compound": "COc1ccc(CN(C)C[C@H]2OCCCC[C@@H](C)Oc3ccc(NC(=O)Cc4ccccc4)cc3C(=O)N([C@H](C)CO)C[C@H]2C)cc1", "cytotoxicity call": "inactive"}
{"compound": "C[C@@H]1CN([C@H](C)CO)C(=O)CCCn2nncc2CO[C@@H]1CN(C)C(=O)Nc1cccc2ccccc12", "cytotoxicity call": "inactive"}
{"compound": "C[C@H]1CN([C@@H](C)CO)C(=O)Cc2cc(NS(=O)(=O)c3cccs3)ccc2O[C@H]1CN(C)Cc1ccc(Cl)c(Cl)c1", "cytotoxicity call": "active"}
{"compound": "Cn1c(=O)c2c(ncn2CC(=O)N2CCN(c3ccccc3F)CC2)n(C)c1=O", "cytotoxicity call": "inactive"}
{"compound": "C[C@H]1CN([C@@H](C)CO)C(=O)CCCn2cc(nn2)CO[C@@H]1CN(C)C(=O)Nc1ccnc(N2CCOCC2)c1", "cytotoxicity call": "inactive"}
{"compound": "C[C@@H]1CCCCO[C@@H](CN(C)Cc2ccncc2)[C@@H](C)CN([C@@H](C)CO)C(=O)c2cc(NC(=O)Cc3ccccc3)ccc2O1", "cytotoxicity call": "inactive"}
{"compound": "CCS(=O)(=O)N1C[C@]2(C1)CN([C@H](CO)c1c2c2ccc(cc2n1C)OC)C(=O)Nc1cccc(c1)F", "cytotoxicity call": "inactive"}
{"compound": "O=C(C[C@@H]1CC[C@H]2[C@@H](COC[C@@H](O)CN2C(=O)c2ccncc2)O1)NC1CCC1", "cytotoxicity call": "inactive"}
{"compound": "C[C@@H]1CN([C@@H](C)CO)C(=O)c2cccc(NC(=O)c3ccc(-c4nccs4)cc3)c2O[C@H]1CN(C)C(=O)Nc1ccccc1", "cytotoxicity call": "inactive"}
{"compound": "COc1ccc(C(=O)Nc2cccc(CN3C(=O)[C@@]4(O[C@@H](CC(=O)N5CCC[C@H]5CO)[C@H]([Si](C)(C)c5ccc(OC)cc5)[C@H]4C)c4ccccc43)c2)cc1", "cytotoxicity call": "inactive"}
{"compound": "COc1ccc(S(=O)(=O)Nc2ccc3c(c2)C(=O)N([C@H](C)CO)C[C@H](C)[C@H](CN(C)C(=O)CCC(F)(F)F)OCCCC[C@@H](C)O3)cc1", "cytotoxicity call": "inactive"}
{"compound": "C[C@@H]1CCCCO[C@H](CN(C)C(=O)Nc2ccccc2)[C@@H](C)CN([C@@H](C)CO)C(=O)c2cc(NS(=O)(=O)c3ccc(Cl)cc3)ccc2O1", "cytotoxicity call": "active"}
{"compound": "Nc1nc(Cl)nc(Cl)n1", "cytotoxicity call": "inactive"}
{"compound": "C[C@H](CO)N1C[C@H](C)[C@H](CN(C)Cc2ccc(C(=O)Nc3ccccc3N)cc2)Oc2ccc(NC(=O)Cc3cn(C)c4ccccc34)cc2CC1=O", "cytotoxicity call": "active"}
{"compound": "O=C(Nc1ccccc1)Nc1ccccc1", "cytotoxicity call": "inactive"}
{"compound": "C[C@@H]1O[C@@H](O[C@@H]2[C@@H](O)[C@@H](O[C@@H]3O[C@@H](CO)[C@H](O)[C@H]3O)[C@H](OC(=O)[C@]34CCC(C)(C)C[C@H]3C3=CC[C@H]5[C@@]6(C)C[C@H](O)[C@H](O[C@@H]7O[C@@H](C)[C@H](O)[C@@H](O[C@@H]8OC[C@@H](O)[C@H](O)[C@H]8O[C@@H]8O[C@H](CO)[C@@H](O)[C@H](O)[C@H]8O)[C@H]7O)[C@@](C)(CO)[C@@H]6CC[C@@]5(C)[C@]3(C)C[C@H]4O)O[C@H]2C)[C@H](O)[C@H](O)[C@H]1O", "cytotoxicity call": "active"}
{"compound": "COc1cccc(S(=O)(=O)N[C@@H]2CC[C@H](CCn3cc(-c4ccccc4OC)nn3)O[C@@H]2CO)c1", "cytotoxicity call": "inactive"}
{"compound": "O=C(C[C@H]1CC[C@H]2[C@@H](COC[C@H](O)CN2Cc2cc(F)ccc2F)O1)N[C@H]1CCN(Cc2ccccc2)C1", "cytotoxicity call": "inactive"}
